Values joined by “and” are separate entries in the source; they are usually repeats but may differ in a detail not shown here. Equal entries are not always repeated. Compounds without any hit were thinned out: in the full panel of roughly 83,000, 20% have a hit.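 The test compound was applied at a single concentration to cells in 96-well plates for 48 hours, and percent growth was recorded.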 Active and inactive are the calls of the source. How the source made its calls: active means growth percent below 10; inactive means the rest.
Test system: MDA-MB-468 breast
Assay: NCI-60 one-dose screen, 48 h (100 = growth as untreated, 0 = no growth, -100 = all killed)
Details: 10 µM unless noted

Compound | growth
Cc1ccc(NC(=O)/C=C/c2ccccc2)c(C(N)=O)c1 | 22.5% (inactive)
CC(=O)N[C@H](C(=O)N[C@@H](CCCNC(=N)N)C(=O)N[C@@H](CCCCN)C(=O)N[C@@H](CCCNC(=N)N)C(=O)NC(C(=O)N[C@@H](CC(C)C)C(=O)N[C@@H](CCCNC(=N)N)C(=O)N[C@@]1(C)CCC/C=C\CCC[C@@](C)(C(=O)N[C@@H](CCCNC(=N)N)C(=O)N[C@@H](CCC(=O)O)C(=O)N[C@@H](CC(C)C)C(=O)N[C@H](C(=O)N[C@@H](CCC(=O)O)C(N)=O)C(C)C)NC(=O)[C@H](CCC(N)=O)NC(=O)[C@H](CC(C)C)NC(=O)[C@H](CC(C)C)NC1=O)[C@@H](C)O)C(C)C (some centres undefined) | 31.9% (inactive)
O=C(O)c1cn(C2CC2)c2cc(N3CCN(Cc4c(O)ccc5ccccc45)CC3)c(F)cc2c1=O | 35.1% (inactive)
O=[N+]([O-])c1cccc(/C=C/c2ccccn2)c1 | 48.1% (inactive)
C[C@@H]1C[C@H]2C(=O)O[C@@H](C)[C@H](NC(=O)[C@H](Cc3cc(F)cc(F)c3)NC(=O)Nc3ccc(C4CC4)cc3F)C(=O)N3CCC[C@H]3C(=O)N3CCCC[C@H]3C(=O)N[C@@H](C)C(=O)N2C1 | -16.1% (active)
Cc1nc(Sc2nc3ccc([N+](=O)[O-])cc3s2)sc1C | 6.67% (active)
CCCCCN1C=C/C(=C\C(=O)N(C)c2cccc3ccccc23)c2ccccc21 | 70.9% (inactive)
COc1cc(NS(=O)(=O)C(C)C)cc(-c2cc(-c3ccc(N4CCNCC4)cc3)cnc2N)c1 | 92.2% (inactive)
CCCCCN1CCN(C(CC(=O)c2ccccc2)C(=O)c2ccccc2)CC1 (centres undefined) | 103% (inactive)
CN(C)S(=O)(=O)Oc1ccc(-c2sc3cc(OS(=O)(=O)N(C)C)ccc3c2C(=O)c2ccc(OCCN3CCCCC3)cc2)cc1 | 61.7% (inactive)
CCN(CC)CCOC(=O)C(c1ccccc1)(c1ccccc1)C(C)C | 80% (inactive)
COc1cccc2nc(Nc3ccc(NC(=O)c4ccc5ncccc5c4)cc3)ccc12 | 88.9% (inactive)
CC(C)C[C@@H](NC(=O)[C@@H](Cc1ccccc1)NC(=O)c1cnccn1)B1O[C@H]2[C@H](O)[C@@H](C(=O)NCCCC[C@@H]3NC(=O)[C@@H](Cc4ccccc4)NC(=O)[C@H](CC(=O)O)NC(=O)CNC(=O)[C@H](CCCN=C(N)N)NC3=O)O[C@@H](CN)[C@H]2O1 | -45.5% (active)
COc1ccc(C(=O)/C(=N/Nc2ccccc2)c2ccc(OC)cc2)cc1 | 106% (inactive)
CC(C)C(C)(C)c1ccc(O)cc1 | 91.1% (inactive)
Nc1c(O)c(S(=O)(=O)O)c(O)c2c1C(=O)c1ccccc1C2=O | 1.06% (active)
Nc1ncnc2c1ncn2C1OC(CO)C(O)C1O (centres undefined) | 116% (inactive) and -13.3% (active)
NC(=O)CC(NC(=O)COc1ccc(Cl)cc1Cl)C(=O)O (centres undefined) | 108% (inactive)
COc1ccc(C/C(C)=C(/c2ccc(OCCN3CCCCCC3)cc2)c2ccc(OC(=O)NCc3ccccc3)cc2)cc1 | 83% (inactive)
Cc1nc2cc(Nc3nc(Nc4ccc(F)cc4)nc(-c4ccc(Cl)cc4)n3)ccc2n1Cc1ccccc1 | 74.3% (inactive)
Cn1c(=O)c2nc(SCc3ccccc3)n(C)c2n(C)c1=O | 103% (inactive)
O=C1/C(=C/c2ccccc2F)CN(C(=O)C(Cl)Cl)C/C1=C\c1ccccc1F | -32.4% (active)
O=C(CCCCCCCC(=O)N1CCCCC1)N1CCCCC1 | 105% (inactive)
CCOC(=O)c1[nH]c(C)c(C(=O)O)c1C | 108% (inactive)
COc1ccc(C(=O)c2sc3nc4c(c(C(F)(F)F)c3c2N)CN(C(C)=O)CC4)cc1OC | 83.7% (inactive)
O=P([O-])(O)OP(=O)([O-])O.[NH-][C@H]1CCCC[C@@H]1[NH-].[OH-].[OH-].[Pt+4] | 102% (inactive)
COc1ccc(-c2c(N)n[nH]c2-c2ccc(Cl)cc2O)cc1OC | 84.1% (inactive)

Compound | growth
COc1ccc(NC(=O)c2ccc3c(c2)nc(-c2ccc(Cl)cc2)n3-c2cc(C(C)(C)C)[nH]n2)cc1 | 87.5% (inactive)
COc1ccc(C2NCCc3c2[nH]c2ccccc32)cc1CN1CCN(c2ccc(F)cc2)CC1 (centres undefined) | 49% (inactive)
COc1cc(-c2nc3ccc(C)cc3[nH]2)ccc1OCc1nnc(-c2ccc(CC(C)C)cc2)o1 | 116% (inactive)
CCc1cccc(Cl)c1 | 113% (inactive)
CCC[S@](=O)c1ccc2nc(NC(=O)OC)[nH]c2c1 | 94.1% (inactive)
CC(C)(C)c1cc(C(C)(C)C)cc(S(=O)(=O)Nc2cc3ccccc3cc2C(=O)NCCN)c1 | -69.6% (active)
CCN1C(=O)N(CC)C2SC(N/N=C/c3ccc(OC)cc3)=NC21 (centres undefined) | 32.2% (inactive)
CC1(C)OC2[C@@H](CNC(=O)NC(=O)NC(=O)CI)O[C@@H](n3cnc4c(NC(=O)Nc5ccccc5)ncnc43)[C@H]2O1 (some centres undefined) | 64% (inactive)
O=C1c2cccnc2C(=O)c2c1c(C(=O)OCCCN1CCCCC1)c1ccccn21 | 31.6% (inactive)
C/C(Cc1ccc(Cl)cc1)=C(\c1ccc(O)cc1)c1ccc(Cl)cc1 | 101% (inactive)
COc1cccc(Oc2ccccc2NC(=O)CNC(=O)c2cccc3ccccc23)c1 | 12.1% [5 µM] (inactive)
Cc1ccc2c(c1)C(C)Cc1c(ncnc1-n1cnc3cc(C)ccc31)N2C (centres undefined) | 9.76% (active)
Cc1ccc2c(c1)C(=O)/C(=C/c1cccc(F)c1)S2 | 84.7% (inactive)
COc1ccc(OC2=C(C#N)C(=N)N3c4ccccc4Sc4ccccc4C3N2)cc1 (centres undefined) | 94.5% (inactive)
CCCN1C(=O)N(CCC)C2C1NC(=S)N2/N=C/C=C/c1ccccc1OC (centres undefined) | 1.14% (active)
CCNC(=O)OCCc1c2ccccc2nc2ccccc12 | 108% (inactive)
Nc1ccc(Nc2ncnc3sc4c(c23)CCN(Cc2ccccc2)C4)cc1 | 90.4% (inactive)
COc1ccc(C(=O)c2sc3nc(C)cc(C)c3c2N)cc1OC | 88% (inactive)
CN(C)C/C=C/C(=O)Nc1cc2c(Nc3cccc(Cl)c3F)ncnc2cc1OCCOC(F)F | -44.6% (active)
CC(C)c1cc(C(=O)O)c(O)c(C(C)C)c1.CC(C)c1cc(C(=O)O)c(O)c(C(C)C)c1.[Mn] | 120% (inactive)
O=C(Nc1ccc(-c2nc(-c3cccc(O)c3)c(-c3ccnc(Br)c3)[nH]2)cc1)c1ccccc1 | 7.45% (active)
CCC1OC(OC)C=CC1=O (centres undefined) | 100% (inactive)
CC(CSc1n[nH]c(=S)s1)c1ccccc1 (centres undefined) | 114% (inactive)
Cc1nn(-c2ccccc2)cc1/C=N/Nc1nc(Nc2ccccc2)nc(Nc2ccc(S(N)(=O)=O)cc2)n1 | -37.1% (active)
CC(=O)c1c(C)[nH]c(-c2nc3ccc(N4CCN(C)CC4)cc3[nH]2)c1-c1ccccc1 | 24.1% (inactive)
CCOC(=O)c1c(C)nc2c(c1N)CC(=O)N2Cc1cc(F)cc(Cl)c1 | 84.9% (inactive)
CC1OC(C(=O)N2CCN(CCO)CC2)CC1COC1CCCCC1 (centres undefined) | 94.6% [50 µM] (inactive)

Compound | growth
COc1ccc(CNC(=O)C(=O)[C@H](Cc2ccccc2)NC(=O)c2[nH]c3ccccc3c(=O)c2C)cc1 | 98.4% (inactive)
OCc1cccnc1 | 102% (inactive)
COc1cc(C2CC(=O)c3ccccc3N2)cc(OC)c1OC (centres undefined) | 90.5% (inactive)
COc1ccc(C(=O)N2c3ccccc3Sc3ccccc32)c(F)c1 | -13.7% (active)
COc1ccc(-c2cn[nH]c2-c2ccc(OC)c(O)c2)cc1 | 47.1% (inactive)
CN(C)CCNc1nc2c3cc(Cl)ccc3nn2c2ccccc12 | 74.2% (inactive)
CCCn1cnc2c(c1=N)C(c1ccc(F)cc1)c1sc3c(CC)cccc3c1O2 (centres undefined) | -47.9% (active)
Nc1ccc2c(c1)Cc1cc(N)c(Br)cc1-2 | 81.9% (inactive)
CNc1nc(NC)c2cn[nH]c2n1 | 94.8% (inactive)
CNC(=O)c1c(NC(=O)c2cccc(C(F)(F)F)c2)sc2c1CCC(=O)C2 | -28% (active)
C[C@H]1[C@H](OC(=O)CCC(=O)O)O[C@@H]2O[C@]3(C)CC[C@H]4[C@H](C)CC[C@@H]1[C@@]24OO3 | 29.1% (inactive)
O=c1c2ccccc2n(C[C@H]2CO2)c2ccccc12 | -7.32% (active)
O=C(Nc1cccc(-n2ccc3c(NC(=O)c4ccccc4)nccc32)c1)c1cccc(C(F)(F)F)c1 | -2% (active)
Nc1c(C(=O)Nc2cccc3ccncc23)sc2nc3c(cc12)C(=O)CCC3 | -12.6% (active)
CC(=O)Oc1c(Cl)cccc1-c1ccccc1 | 100% (inactive)
CC(Cl)(CCl)CS(=O)(=O)c1ccc(Cl)cc1 (centres undefined) | 104% (inactive)
CNc1nc2c(s1)C(c1cc(F)ccc1F)CC(=O)N2 (centres undefined) | -2.32% (active)
CCc1nnc(NC(=O)c2nnn(-c3ccccc3)c2-c2ccco2)s1 | 95.9% (inactive)
N=C(N)c1ccc(S(N)(=O)=O)cc1 | 96.8% (inactive)
Cc1cn(-c2cc(C(=O)Nc3cccc(-n4ccc5c(NC(=O)c6ccccc6)nccc54)c3)cc(C(F)(F)F)c2)cn1 | -9.97% (active)
COc1ccc(/C=C2/C(=O)NC(SCC(=O)N3CCN(c4cc5c(cc4F)c(=O)c(C(=O)O)cn5C4CC4)CC3)=NC2N)cc1OC (centres undefined) | 102% (inactive)
O=C(Nc1cc(Nc2ncccc2-c2ncnc3nc[nH]c23)ccc1F)c1cc(C(F)(F)F)cc(C(F)(F)F)c1 | -24.9% (active)
CCCCOc1nc2ccc(C)cc2cc1/C=C/C(=O)/C=C(O)/C=C/c1cc2cc(C)ccc2nc1OCCCC | 104% (inactive)
CCc1c2cc(Cl)ccc2n2cc(Cc3ccccc3)[nH]c(=O)c12 | 115% (inactive)
O=[N+]([O-])c1ccc(O)cc1Br | 106% (inactive)

From PubChem BioAssay (NCI)
